The full ranking holds about 8,300 sequences; the median of “log2 fold change of degron read counts, EGFP-low vs EGFP+ sorted cells (limma voom), compound-induced degradation” is about -1.1, and the highest 2% start at about 3.2. Shown is part of a subset that was picked to be rich in the highest values.

This experiment deals with T1, CRBN, Q96SW2.
T1 chain: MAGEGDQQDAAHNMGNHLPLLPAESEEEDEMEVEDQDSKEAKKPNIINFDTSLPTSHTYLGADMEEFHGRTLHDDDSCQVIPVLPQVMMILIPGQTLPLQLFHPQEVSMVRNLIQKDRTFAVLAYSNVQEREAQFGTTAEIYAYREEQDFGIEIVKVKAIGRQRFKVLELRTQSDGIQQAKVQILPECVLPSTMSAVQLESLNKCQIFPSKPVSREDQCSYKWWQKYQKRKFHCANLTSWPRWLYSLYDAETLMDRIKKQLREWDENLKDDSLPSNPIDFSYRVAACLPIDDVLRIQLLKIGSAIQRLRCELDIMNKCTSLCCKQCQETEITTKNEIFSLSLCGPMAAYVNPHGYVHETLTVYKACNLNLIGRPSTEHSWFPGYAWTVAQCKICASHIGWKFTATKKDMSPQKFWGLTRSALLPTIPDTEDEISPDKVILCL
Put plainly: log2 fold change of degron read counts, EGFP-low vs EGFP+ sorted cells (limma voom), compound-induced degradation; higher = more compound-induced degradation of the degron-EGFP fusion; degrons are variants of IKZF1/3 zinc finger 2; compound dose not given here. Conditions: Jurkat, 18 h. Here is the method:
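Pooled library of 8380 IKZF3 ZF2 degron mutants (positions 146-167 varied within the IKZF3 130-189 degron; only the varied core is printed, flanks not printed) fused to EGFP with IRES-mCherry, lentivirally expressed in Jurkat cells. mCherry+ cells were treated with one IMiD compound for 18 h (dose not stated) and FACS-sorted into EGFP-low and EGFP+ populations. Degron sequences were counted by NGS, and log2FC (EGFP-low vs EGFP+) was estimated by limma voom over 3 biological replicates.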

Setting [1] is: compound: compound 19 (5-tert-butyl-thalidomide).
The mark [2] stands for this setting: compound: compound 22 (5-morpholino-thalidomide).
The mark [3] stands for this setting: compound: compound 33 (diphenyl IMiD analogue).
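Also: pooled lentiviral library of zinc finger degron-EGFP fusions in mCherry-positive Jurkat cells, FACS-sorted after compound exposure, with degron abundance counted by next-generation sequencing.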

For FGCEQCGAKFTQKGNLLRHIKL [46F_47G_49E_50Q_52G_53A_54K_55F_67L_, Q9UKT9], the “log2 fold change of degron read counts” value is 0.32 under setting [1], -2.26 under setting [2], -2.15 under setting [3] and -0.779 (compound: thalidomide).

For the sequence FLCPVCGAEFTQKGNLLRHIKL [46F_47L_49P_50V_52G_53A_54E_55F_67L_, Q9UKT9], the “log2 fold change of degron read counts” value runs as follows: under setting [1], -0.14; under setting [2], -1.09; under setting [3], 1.21; (compound: thalidomide) 1.24.

Turning to FCCPQCGANFTQKGNLLRHIKL [46F_47C_49P_50Q_52G_53A_54N_55F_67L_, Q9UKT9], the “log2 fold change of degron read counts” value under setting [1] is -0.811, the “log2 fold change of degron read counts” value under setting [2] is -1.28, the “log2 fold change of degron read counts” value under setting [3] worked out at 0.128 and the “log2 fold change of degron read counts” value (compound: thalidomide) was -0.853.

Consider FMCNQCGHWFTQKGNLLRHIKL [46F_47M_49N_50Q_52G_53H_54W_55F_67L_, Q9UKT9], for which the “log2 fold change of degron read counts” value is -2.24 under setting [1], -2.49 under setting [2], -2.26 under setting [3] and -2.73 (compound: thalidomide).

FDCNQCGANFTQKGNLLRHIKL [46F_47D_49N_50Q_52G_53A_54N_55F_67L_, Q9UKT9]: the “log2 fold change of degron read counts” value is, setting by setting: under setting [1], -2.41; under setting [2], -2.24; under setting [3], -2.07; (compound: thalidomide) -2.31.

FNCEICGARFTQKGNLLRHIKL [46F_47N_49E_50I_52G_53A_54R_55F_67L_, Q9UKT9]: the “log2 fold change of degron read counts” value reads like this: under setting [1], 2.49; under setting [2], 0.909; under setting [3], -0.686; (compound: thalidomide) 0.645.

With FKCEICGARFTQKGNLLRHIKL [46F_47K_49E_50I_52G_53A_54R_55F_67L_, Q9UKT9], the “log2 fold change of degron read counts” value under setting [1] was -1.5, the “log2 fold change of degron read counts” value under setting [2] was -3.6, the “log2 fold change of degron read counts” value under setting [3] is -3.25 and the “log2 fold change of degron read counts” value (compound: thalidomide) is -1.17.

As for FSCEICGARFTQKGNLLRHIKL [46F_47S_49E_50I_52G_53A_54R_55F_67L_, Q9UKT9], the “log2 fold change of degron read counts” value was 3.25 under setting [1], 2.89 under setting [2], 0.489 under setting [3] and 2.12 (compound: thalidomide).

With FGCEICGARFTQKGNLLRHIKL [46F_47G_49E_50I_52G_53A_54R_55F_67L_, Q9UKT9], the “log2 fold change of degron read counts” value by setting is: under setting [1], 3.15; under setting [2], 2.26; under setting [3], -0.576; (compound: thalidomide) 1.48.

Consider FCCEICGARFTQKGNLLRHIKL [46F_47C_49E_50I_52G_53A_54R_55F_67L_, Q9UKT9], for which the “log2 fold change of degron read counts” value under setting [1] worked out at 3.25, the “log2 fold change of degron read counts” value under setting [2] stood at 3.01, the “log2 fold change of degron read counts” value under setting [3] is 1.66 and the “log2 fold change of degron read counts” value (compound: thalidomide) came out at 3.08.

In the case of FSCEICGALFTQKGNLLRHIKL [46F_47S_49E_50I_52G_53A_54L_55F_67L_, Q9UKT9], the “log2 fold change of degron read counts” value runs as follows: under setting [1], 0.851; under setting [2], 0.0276; under setting [3], 2.41; (compound: thalidomide) -0.115.

On to FDCPICGREFTQKGNLLRHIKL [46F_47D_49P_50I_52G_53R_54E_55F_67L_, Q9UKT9], for which the “log2 fold change of degron read counts” value runs as follows: under setting [1], -1.43; under setting [2], -1.65; under setting [3], -0.206; (compound: thalidomide) 0.273.

As for FQCPICGHKFTQKGNLLRHIKL [46F_47Q_49P_50I_52G_53H_54K_55F_67L_, Q9UKT9], the “log2 fold change of degron read counts” value is, setting by setting: under setting [1], -1.95; under setting [2], -1.73; under setting [3], -1.82; (compound: thalidomide) 0.342.

Turning to FDCDICGATFTQKGNLLRHIKL [46F_47D_49D_50I_52G_53A_54T_55F_67L_, Q9UKT9], the “log2 fold change of degron read counts” value by setting is: under setting [1], -0.229; under setting [2], -1.86; under setting [3], -1.66; (compound: thalidomide) -1.78.

Regarding FICNQCGAGFTQKGNLLRHIKL [46F_47I_49N_50Q_52G_53A_54G_55F_67L_, Q9UKT9], the “log2 fold change of degron read counts” value under setting [1] was -2.57, the “log2 fold change of degron read counts” value under setting [2] was -1.54, the “log2 fold change of degron read counts” value under setting [3] is -0.787 and the “log2 fold change of degron read counts” value (compound: thalidomide) was -0.966.

As to FYCPICGHNFTQKGNLLRHIKL [46F_47Y_49P_50I_52G_53H_54N_55F_67L_, Q9UKT9], the “log2 fold change of degron read counts” value is -1.61 under setting [1], -1.84 under setting [2], -0.993 under setting [3] and -1.92 (compound: thalidomide).

Consider LVCPICGFPCTQKGNLLRHIKL [46L_47V_49P_50I_52G_53F_54P_55C_67L_, Q9UKT9], for which the “log2 fold change of degron read counts” value by setting is: under setting [1], 0.138; under setting [2], 1.61; under setting [3], 0.747; (compound: thalidomide) 1.9.

On to LHCPICGFSCTQKGNLLRHIKL [46L_47H_49P_50I_52G_53F_54S_55C_67L_, Q9UKT9], for which the “log2 fold change of degron read counts” value runs as follows: under setting [1], 3.33; under setting [2], 3.49; under setting [3], 2.83; (compound: thalidomide) 2.54.

Turning to LACPICGFSCTQKGNLLRHIKL [46L_47A_49P_50I_52G_53F_54S_55C_67L_, Q9UKT9], the “log2 fold change of degron read counts” value under setting [1] came out at 3.69, the “log2 fold change of degron read counts” value under setting [2] came out at 3.18, the “log2 fold change of degron read counts” value under setting [3] turned out to be 2.48 and the “log2 fold change of degron read counts” value (compound: thalidomide) amounted to 2.94.

In the case of LGCPICGFECTQKGNLLRHIKL [46L_47G_49P_50I_52G_53F_54E_55C_67L_, Q9UKT9], the “log2 fold change of degron read counts” value under setting [1] amounted to 1.95, the “log2 fold change of degron read counts” value under setting [2] is 0.368, the “log2 fold change of degron read counts” value under setting [3] worked out at 0.47 and the “log2 fold change of degron read counts” value (compound: thalidomide) was 0.369.

As to LKCPICGFSCTQKGNLLRHIKL [46L_47K_49P_50I_52G_53F_54S_55C_67L_, Q9UKT9], the “log2 fold change of degron read counts” value was 1.33 under setting [1], -0.186 under setting [2], -0.695 under setting [3] and 1.64 (compound: thalidomide).

Regarding LLCPICGFSCTQKGNLLRHIKL [46L_47L_49P_50I_52G_53F_54S_55C_67L_, Q9UKT9], the “log2 fold change of degron read counts” value stood at 1.38 under setting [1], 0.88 under setting [2], 1.79 under setting [3] and 2.5 (compound: thalidomide).

Turning to LMCPICGFSCTQKGNLLRHIKL [46L_47M_49P_50I_52G_53F_54S_55C_67L_, Q9UKT9], the “log2 fold change of degron read counts” value runs as follows: under setting [1], 1.63; under setting [2], 2.78; under setting [3], 2.99; (compound: thalidomide) 2.69.

With LICPICGFSCTQKGNLLRHIKL [46L_47I_49P_50I_52G_53F_54S_55C_67L_, Q9UKT9], the “log2 fold change of degron read counts” value runs as follows: under setting [1], 0.996; under setting [2], 3.08; under setting [3], 2.1; (compound: thalidomide) 3.18.

Turning to LGCPICGFSCTQKGNLLRHIKL [46L_47G_49P_50I_52G_53F_54S_55C_67L_, Q9UKT9], the “log2 fold change of degron read counts” value reads like this: under setting [1], 3.62; under setting [2], 2.62; under setting [3], 2.12; (compound: thalidomide) 1.55.

For the sequence LDCPICGFSCTQKGNLLRHIKL [46L_47D_49P_50I_52G_53F_54S_55C_67L_, Q9UKT9], the “log2 fold change of degron read counts” value reads like this: under setting [1], 1.61; under setting [2], 0.446; under setting [3], 1.19; (compound: thalidomide) 2.17.

Consider LECPICGFSCTQKGNLLRHIKL [46L_47E_49P_50I_52G_53F_54S_55C_67L_, Q9UKT9], for which the “log2 fold change of degron read counts” value is 1.9 under setting [1], 0.453 under setting [2], 2.42 under setting [3] and 3.62 (compound: thalidomide).

On to LSCPICGFSCTQKGNLLRHIKL [46L_47S_49P_50I_52G_53F_54S_55C_67L_, Q9UKT9], for which the “log2 fold change of degron read counts” value came out at 3.04 under setting [1], 3.05 under setting [2], 2.54 under setting [3] and 2.8 (compound: thalidomide).

The values are drawn from the supplement of paper PMC12645437, “Orthogonal IMiD-Degron Pairs Induce Selective Protein Degradation in Cells” (ACS Chemical Biology, 2025).
